Results on eleven compounds are retold here after PubChem BioAssay (Tox21).

Several values for one entry are separate records, joined by “and”; a condition that tells them apart may be missing. Equal entries are not always repeated. Results filed as inconclusive are left out. Activity calls are given as the source filed them. Unless noted, calls follow the shape of the dose curve; as a rule, active = well fitted curve in the direction sought with a large enough effect in the repeat runs; inconclusive = weak or mixed curves; inactive = no such curve, though single readings can be large; an effect the other way counts as inactive or inconclusive.

Experiment [1] is described as follows: qHTS assay for small molecules that induce genotoxicity in human embryonic kidney cells expressing luciferase-tagged ATAD5 (AID 651632). Also: nearly all actives have a fitted effect of over 15% in size. Summed up:
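HEK293T cells carrying luciferase-tagged ATAD5 were given compound or DMSO vehicle and incubated 16 hr at 37C, 5% CO2. Luciferase activity was read after 30 min at room temperature with Amplite; a rise signals genotoxic stress.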
(Quantitative high-throughput screening tests each substance at several concentrations.)

Experiment [2] in a line: qHTS assay for small molecule agonists of the p53 signaling pathway - cell viability (AID 651633; calls by dose curve;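 also: p53RE-bla HCT reporter cells with a stable beta-lactamase p53 reporter; series mostly up to about 83 µM; nearly all actives have a fitted effect of over 30% in size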). An outline of the steps: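 Viability counter-read: CellTiter-Glo luminescence (30 min, room temperature) in the same p53RE-bla plates. These plates had been exposed to compounds for 16 h at 37 C.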
Experiment [3] in a line: qHTS assay for small molecules that induce genotoxicity in human embryonic kidney cells expressing luciferase-tagged ATAD5 - cell viability (AID 651634; calls by dose curve; also: nearly all actives have a fitted effect of over 25% in size). Summed up: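 HEK293T cells carrying luciferase-tagged ATAD5, 2,000 cells/well, exposed to compound for 15.5 hr at 37C. Viability read as live-cell protease activity by CellTiter-Fluor fluorescence after 30 min at 37C.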

Experiment [4] can be described thus: qHTS assay for small molecule disruptors of the mitochondrial membrane potential - cell viability (AID 720634; calls by dose curve;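 also: human HepG2 liver cancer cells; series mostly up to about 83 µM; nearly all actives have a fitted effect of over 20% in size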). Summed up:
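HepG2 cells, 2,000 per well, attached overnight, then treated 1 hr at 37 C, 5% CO2. Viability read as ATP by CellTiter-Glo luminescence after 30 min at room temperature. Read in the same wells as the m-MPI membrane-potential dye assay.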

A short description of experiment [5]: qHTS assay for small molecule disruptors of the mitochondrial membrane potential (AID 720635). Also: potency is read from the fitted curve at half-maximal effect. An outline of the steps: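 Mitochondrial membrane potential tracked with Mito-MPS dye, red aggregates (ex 540/em 590 nm) against green monomers (ex 490/em 535 nm). Compound treatment 1 hr at 37C, dye 30 min in HepG2.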
A short description of experiment [6]: qHTS assay to test for compound auto fluorescence at 590 nm (red) in HepG2 cells (AID 720674). An outline of the steps:
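We screened compounds on adherent HepG2 cells, incubating them for an hour at 37 C in 5% CO2 before reading emission at 590 nm under 540 nm excitation; values reflect equivalence to Rose Bengal sodium fluorescence.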

Experiment [7] in a line: qHTS assay to test for compound auto fluorescence at 535 nm (green) in HepG2 cells (AID 720675).
Experiment [8] is described as follows: qHTS assay to test for compound auto fluorescence at 460 nm (blue) in HEK293 cells (AID 720678). Summed up: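 HEK293, 2,000 cells/well, 10% dialyzed FBS; attach 4-5 hr 37C; pin compound or DMSO; o/n 37C/5% CO2; fluorescence 405/460 nm; triamterene-equivalent units.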
Experiment [9] in a line: qHTS assay to test for compound auto fluorescence at 590 nm (red) in HEK293 cells (AID 720679). Summed up:
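Intensity at 540nm excitation and 590nm emission is reported as Rose Bengal sodium-equivalent autofluorescence. Measurements followed overnight exposure (37C, 5% CO2) of HEK293 cells, 2,000 per well, to 23 nL compound.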

The nature of experiment [10]: qHTS assay to test for compound auto fluorescence at 535 nm (green) in HEK293 cells (AID 720680).
The nature of experiment [11]: qHTS assay to test for compound auto fluorescence at 460 nm (blue) in HEK293 cell free culture (AID 720681). An outline of the steps: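 Blue fluorescence (Ex 405/Em 460 nm, triamterene-equivalent) was read immediately after pin transfer of compound or DMSO into medium (DMEM, 10% FBS) without cells.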
A short description of experiment [12]: qHTS assay to test for compound auto fluorescence at 535 nm (green) in HEK293 cell free culture (AID 720682). An outline of the steps:
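Using fluorescein as calibrant, autofluorescence was quantified at 485/535 nm in cell-free DMEM containing 10% FBS after pintool addition of compound or vehicle.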

Experiment [13] in a line: qHTS assay to test for compound auto fluorescence at 590 nm (red) in HEK293 cell free culture (AID 720683). An outline of the steps:
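Red-channel autofluorescence of compounds in culture medium (DMEM, 10% FBS), no cells, measured at 540/590 nm. Rose Bengal sodium is the reference fluorophore for equivalence.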

The nature of experiment [14]: qHTS assay to test for compound auto fluorescence at 460 nm (blue) in HepG2 cell free culture (AID 720685). Summed up:
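Compound (23 nL) or DMSO pinned into cell-free MEM with 10% FBS; blue fluorescence read at 405/460 nm excitation/emission, expressed as auto-fluorescence equivalency to triamterene.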

Experiment [15] can be described thus: qHTS assay to test for compound auto fluorescence at 535 nm (green) in HepG2 cell free culture (AID 720686).
A short description of experiment [16]: qHTS assay to test for compound auto fluorescence at 460 nm (blue) in HepG2 cells (AID 720687). Summed up: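 Blue-channel autofluorescence (Ex/Em 405/460 nm, triamterene-equivalent) was measured after 1 hr compound exposure at 37 C, 5% CO2. Cells were HepG2, plated overnight at 37 C in MEM plus 10% FBS.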
The target of experiment [17] is Glucocorticoid receptor (Homo sapiens) (UniProt P04150). As to the kind of experiment: qHTS assay to identify small molecule agonists of the glucocorticoid receptor (GR) signaling pathway (AID 720691; active = well fitted activation curve with a large enough effect in the signal ratio in the repeat runs, not every such curve was filed as active; the % refers to the signal ratio). Summed up: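 GR-bla HeLa cells carrying a GRE-driven beta-lactamase reporter, exposed to compounds for 18 h at 37 C. Reporter activation read as fluorescence after 2 h with LiveBLAzer B/G FRET substrate at room temperature.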
Glucocorticoid receptor (Homo sapiens), sequence (P04150 whole entry, looked up): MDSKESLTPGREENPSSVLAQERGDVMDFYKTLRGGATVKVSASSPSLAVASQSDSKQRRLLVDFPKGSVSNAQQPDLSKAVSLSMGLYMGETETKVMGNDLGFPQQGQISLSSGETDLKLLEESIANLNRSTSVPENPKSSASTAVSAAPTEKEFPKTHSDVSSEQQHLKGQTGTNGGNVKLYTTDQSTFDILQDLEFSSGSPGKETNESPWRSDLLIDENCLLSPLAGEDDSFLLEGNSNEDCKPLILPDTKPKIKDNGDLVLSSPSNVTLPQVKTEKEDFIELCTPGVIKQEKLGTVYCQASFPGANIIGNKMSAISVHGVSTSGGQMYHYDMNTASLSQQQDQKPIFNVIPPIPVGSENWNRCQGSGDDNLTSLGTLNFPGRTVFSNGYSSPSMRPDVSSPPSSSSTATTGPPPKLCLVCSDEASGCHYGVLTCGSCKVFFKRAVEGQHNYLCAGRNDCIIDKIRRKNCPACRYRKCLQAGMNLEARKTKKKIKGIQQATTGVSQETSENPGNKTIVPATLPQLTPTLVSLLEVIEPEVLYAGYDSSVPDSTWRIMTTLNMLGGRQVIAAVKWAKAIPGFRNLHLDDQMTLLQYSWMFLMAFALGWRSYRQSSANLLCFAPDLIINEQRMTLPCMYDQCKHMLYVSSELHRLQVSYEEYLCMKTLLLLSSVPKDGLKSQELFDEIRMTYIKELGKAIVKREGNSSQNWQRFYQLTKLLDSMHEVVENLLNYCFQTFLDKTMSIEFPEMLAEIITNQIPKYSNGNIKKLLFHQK

Experiment [18] shares this target. As to the kind of experiment: qHTS assay to identify small molecule antagonists of the glucocorticoid receptor (GR) signaling pathway (AID 720692; active = well fitted inhibition curve with a large enough effect in the signal ratio in the repeat runs, not every such curve was filed as active; the % refers to the signal ratio). Summed up:
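GR-bla HeLa cells carrying a GRE-driven beta-lactamase reporter received compound after 4 h plating, then dexamethasone (5 nM final). After 18 h at 37C, the FRET substrate was loaded for 2 h at room temperature and fluorescence read.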

Experiment [19] in a line: qHTS assay for small molecule agonists of the p53 signaling pathway (AID 651631; calls by dose curve; also: nearly all actives have a fitted effect of over 15% in size). Summed up:
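Stably transfected HCT-116 cells (beta-lactamase behind p53 response elements) get compounds after a 5 h settling period; 16 h later at 37 °C, FRET substrate is loaded and fluorescence read after 2 h.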

Experiment [20] is described as follows: qHTS assay to test for compound auto fluorescence at 590 nm (red) in HepG2 cell free culture (AID 720684). Summed up:
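Plate contents were MEM with 10% FBS plus test compound or DMSO, no cells. Fluorescence was recorded with 540 nm excitation and 590 nm emission.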

Take `CC1C=[C-]C=C1.[C-]#[O+].[C-]#[O+].[C-]#[O+].[Mn]`: the compound was called inactive in experiment [1], in experiment [2], in experiment [3], in experiment [6], in [7] and in [8]. For the same compound, the call in experiment [9], in experiment [10], in experiment [11], in experiment [12], in experiment [13] and in experiment [14] was inactive. Further, the compound was called inactive in experiment [15], in [16] and in experiment [17]. Further, the Potency result in experiment [4], in experiment [5] and in [18] was “inactive” in each case.

With `[O-][Cl+2]([O-])O`, the outcome in experiment [19], in [2], in experiment [6], in experiment [8], in experiment [9] and in experiment [11] was inactive. The result in experiment [12], in experiment [13], in experiment [20], in experiment [14], in experiment [15] and in [16] was inactive. For the same compound, the Potency entry in experiment [4] and in [5] was “inactive” in each case.

As for `CN(C)[C@@H]1C(=O)C(C(N)=O)=C(O)[C@@]2(O)C(=O)C3=C(O)c4c(O)cccc4[C@@](C)(O)[C@H]3C[C@@H]12`, the result in experiment [19], in experiment [3], in experiment [6], in experiment [7], in experiment [8] and in [9] was inactive. Moreover, the compound was called inactive in experiment [10], in experiment [11], in experiment [12], in [13], in experiment [20] and in experiment [14]. In addition, the result in [15], in experiment [16] and in experiment [17] was inactive. For the same compound, the Potency entry in [4] and in experiment [18] was “inactive” in each case.

As to `CC(=O)C=C(C)C`, the call in experiment [1], in [3], in experiment [6], in experiment [7], in experiment [8] and in [9] was inactive. For the same compound, the result in experiment [10], in experiment [11], in experiment [12], in experiment [13], in experiment [20] and in experiment [14] was inactive. Further, the result in experiment [15], in experiment [16] and in experiment [17] was inactive. Moreover, the Potency result in experiment [4], in [5] and in experiment [18] was “inactive” throughout.

Regarding `CN(N=O)c1ccccc1`, the result in experiment [1], in experiment [2], in experiment [3], in [6], in [7] and in experiment [8] was inactive. For the same compound, the compound was classed as inactive in [9], in experiment [11], in experiment [12], in experiment [13], in experiment [20] and in experiment [14]. The compound was called inactive in experiment [15], in [16] and in experiment [17]. Besides, the Potency entry in [4], in [5] and in experiment [18] was “inactive” each time.

As for `CCC(C)(CC)c1cc(NC(=O)c2c(OC)cccc2OC)on1`, the call in experiment [1], in [3], in experiment [6], in experiment [8], in experiment [9] and in experiment [10] was inactive. Further, the outcome in experiment [11], in [12], in experiment [13], in experiment [20], in experiment [14] and in experiment [15] was inactive. For the same compound, the compound was called inactive in [16]. The Potency result in experiment [4] was “inactive”. For the same compound, the Potency in experiment [5] is 27.4 µM (active) and 20.9 µM (active).

For `OCCN(CCO)CCO`, the outcome in experiment [3], in experiment [6], in experiment [7], in [8], in experiment [9] and in experiment [10] was inactive. Also, the call in experiment [11], in [12], in experiment [13], in [20], in experiment [14] and in experiment [15] was inactive. The result in [16] was inactive.

As for `CCCN(CCC)c1c([N+](=O)[O-])cc(C(F)(F)F)cc1[N+](=O)[O-]`, the compound was called inactive in experiment [1], in experiment [2], in experiment [3], in experiment [6], in experiment [7] and in [8]. Also, the compound was classed as inactive in experiment [9], in [10], in experiment [11], in [12], in experiment [13] and in experiment [20]. The outcome in experiment [14], in experiment [15] and in experiment [16] was inactive. The Potency entry in experiment [4] is “inactive”.

Take `Cc1cccc([N+](=O)[O-])c1`: the call in experiment [1], in [2], in experiment [3], in [6], in [8] and in [9] was inactive. Moreover, the compound was called inactive in experiment [10], in experiment [11], in [12], in experiment [13], in experiment [20] and in experiment [14]. Further, the compound was called inactive in experiment [15], in experiment [16] and in [17]. For the same compound, the Potency result in experiment [4] and in experiment [5] was “inactive” throughout.

For `COC(=O)NS(=O)(=O)c1ccc(N)cc1`, the outcome in experiment [19], in experiment [1], in experiment [3], in experiment [6], in [8] and in experiment [9] was inactive. Further, the compound was called inactive in experiment [10], in experiment [11], in experiment [12], in [13], in experiment [20] and in experiment [14]. Besides, the compound was called inactive in [15], in experiment [16] and in experiment [17]. For the same compound, the Potency entry in experiment [4], in [5] and in experiment [18] was “inactive” each time.

With `CCCCN(CCCC)SN(C)C(=O)Oc1cccc2c1OC(C)(C)C2`, the compound was classed as inactive in experiment [1], in experiment [3], in experiment [6], in [8], in experiment [9] and in experiment [10]. In addition, the outcome in experiment [11], in experiment [12], in experiment [13], in experiment [20], in experiment [14] and in experiment [15] was inactive. Also, the compound was called inactive in [16] and in experiment [17]. The Potency entry in [4] and in experiment [18] was “inactive” throughout. Besides, the Potency in experiment [5] was 62.1 µM (active).
